Test results: PubChem BioAssay (NCATS)
Inconclusive results are not listed. Calls of active or inactive are those of the source. Unless noted, calls follow the shape of the dose curve; as a rule, active = well fitted curve in the direction sought with a large enough effect; inconclusive = small, poorly fitted or top-dose-only effect, or another doubt; inactive = no such curve, though single readings can be large; an effect the other way counts as inactive or inconclusive.

Tests used:
[1] = Primary qHTS for inhibitors of nuclear receptor binding SET domain protein 2 (NSD2) in an isogenic RCH-ACV NSD2 p.E1099K mutant (9B) (AID 1645876); also: nearly all actives have a fitted effect of over 70% in size; also: potency is read from the fitted curve at half-maximal effect
[2] = Primary qHTS for inhibitors of nuclear receptor binding SET domain protein 2 (NSD2) in an RCH-ACV wild type WT cells (2C) (AID 1645877); also: nearly all actives have a fitted effect of over 70% in size; also: potency is read from the fitted curve at half-maximal effect
[3] = target: N-terminal Xaa-Pro-Lys N-methyltransferase 1 (Homo sapiens) (UniProt Q9BV86); assay: Confirmatory qHTS for Inhibitors of N-terminal methyltransferase 1 (NTMT1): MTaseGlo Assay (AID 1645874); also: potency is read from the fitted curve at half-maximal effect; nearly all actives have a fitted effect of over 65% in size
N-terminal Xaa-Pro-Lys N-methyltransferase 1 (Homo sapiens), sequence (Q9BV86 whole entry, looked up): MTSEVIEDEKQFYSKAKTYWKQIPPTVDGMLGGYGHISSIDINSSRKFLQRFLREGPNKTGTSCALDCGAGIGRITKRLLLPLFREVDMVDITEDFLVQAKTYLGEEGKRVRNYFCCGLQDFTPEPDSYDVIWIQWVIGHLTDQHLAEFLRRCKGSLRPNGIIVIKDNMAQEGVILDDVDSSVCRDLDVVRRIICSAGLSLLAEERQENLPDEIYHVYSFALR
How it was run: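 qHTS format: NTMT1 125 nM, SAM 100 uM, peptide SPKRIA 1 uM final; 15 min compound preincubation, 30 min reaction at room temperature. MTase-Glo luminescence.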

[4] = target: Rap guanine nucleotide exchange factor 3 (Homo sapiens) (UniProt O95398); assay: Confirmatory qHTS for agonist of cAMP-regulated guanine nucleotide exchange factor 3 (EPAC1) (AID 1645881);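 also: EPAC1 catalysed release of BODIPY-GDP from Rap1B seen as fluorescence loss; 100% = effect of cAMP agonist control; nearly all actives have a fitted effect of over 75% in size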
Rap guanine nucleotide exchange factor 3 (Homo sapiens), sequence (O95398 whole entry, looked up): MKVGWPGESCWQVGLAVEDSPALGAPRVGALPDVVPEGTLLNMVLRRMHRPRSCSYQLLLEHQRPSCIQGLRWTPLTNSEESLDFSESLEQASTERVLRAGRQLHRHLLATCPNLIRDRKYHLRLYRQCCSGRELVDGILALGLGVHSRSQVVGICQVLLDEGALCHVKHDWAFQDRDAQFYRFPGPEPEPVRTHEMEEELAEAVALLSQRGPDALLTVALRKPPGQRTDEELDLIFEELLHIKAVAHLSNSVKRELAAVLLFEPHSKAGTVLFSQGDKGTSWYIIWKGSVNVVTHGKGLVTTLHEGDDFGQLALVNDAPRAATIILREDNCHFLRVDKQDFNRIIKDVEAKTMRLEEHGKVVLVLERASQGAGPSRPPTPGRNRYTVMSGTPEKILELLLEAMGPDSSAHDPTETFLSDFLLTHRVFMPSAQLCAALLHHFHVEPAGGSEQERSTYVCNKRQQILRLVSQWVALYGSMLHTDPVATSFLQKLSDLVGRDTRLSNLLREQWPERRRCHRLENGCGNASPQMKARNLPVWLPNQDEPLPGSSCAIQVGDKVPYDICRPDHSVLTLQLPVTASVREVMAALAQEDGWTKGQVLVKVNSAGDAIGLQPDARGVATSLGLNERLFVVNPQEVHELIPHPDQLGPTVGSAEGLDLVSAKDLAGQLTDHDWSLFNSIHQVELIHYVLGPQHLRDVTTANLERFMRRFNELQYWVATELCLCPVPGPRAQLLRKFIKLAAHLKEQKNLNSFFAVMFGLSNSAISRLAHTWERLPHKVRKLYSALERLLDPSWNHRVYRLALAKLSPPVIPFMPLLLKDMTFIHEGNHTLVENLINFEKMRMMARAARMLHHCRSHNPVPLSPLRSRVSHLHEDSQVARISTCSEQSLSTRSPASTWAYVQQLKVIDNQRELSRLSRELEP

[5] = target: Rap guanine nucleotide exchange factor 4 (Homo sapiens) (UniProt Q8WZA2); assay: Confirmatory qHTS for agonist of cAMP-regulated guanine nucleotide exchange factor 4 (EPAC2) (AID 1645884);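 also: nucleotide exchange releases bodipy-GDP from Rap1 and this lowers its fluorescence; % is scaled to controls: 0 for no effect and ±100 for the full control effect; nearly all actives have a fitted effect of over 65% in size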
Rap guanine nucleotide exchange factor 4 (Homo sapiens), sequence (Q8WZA2 whole entry, looked up): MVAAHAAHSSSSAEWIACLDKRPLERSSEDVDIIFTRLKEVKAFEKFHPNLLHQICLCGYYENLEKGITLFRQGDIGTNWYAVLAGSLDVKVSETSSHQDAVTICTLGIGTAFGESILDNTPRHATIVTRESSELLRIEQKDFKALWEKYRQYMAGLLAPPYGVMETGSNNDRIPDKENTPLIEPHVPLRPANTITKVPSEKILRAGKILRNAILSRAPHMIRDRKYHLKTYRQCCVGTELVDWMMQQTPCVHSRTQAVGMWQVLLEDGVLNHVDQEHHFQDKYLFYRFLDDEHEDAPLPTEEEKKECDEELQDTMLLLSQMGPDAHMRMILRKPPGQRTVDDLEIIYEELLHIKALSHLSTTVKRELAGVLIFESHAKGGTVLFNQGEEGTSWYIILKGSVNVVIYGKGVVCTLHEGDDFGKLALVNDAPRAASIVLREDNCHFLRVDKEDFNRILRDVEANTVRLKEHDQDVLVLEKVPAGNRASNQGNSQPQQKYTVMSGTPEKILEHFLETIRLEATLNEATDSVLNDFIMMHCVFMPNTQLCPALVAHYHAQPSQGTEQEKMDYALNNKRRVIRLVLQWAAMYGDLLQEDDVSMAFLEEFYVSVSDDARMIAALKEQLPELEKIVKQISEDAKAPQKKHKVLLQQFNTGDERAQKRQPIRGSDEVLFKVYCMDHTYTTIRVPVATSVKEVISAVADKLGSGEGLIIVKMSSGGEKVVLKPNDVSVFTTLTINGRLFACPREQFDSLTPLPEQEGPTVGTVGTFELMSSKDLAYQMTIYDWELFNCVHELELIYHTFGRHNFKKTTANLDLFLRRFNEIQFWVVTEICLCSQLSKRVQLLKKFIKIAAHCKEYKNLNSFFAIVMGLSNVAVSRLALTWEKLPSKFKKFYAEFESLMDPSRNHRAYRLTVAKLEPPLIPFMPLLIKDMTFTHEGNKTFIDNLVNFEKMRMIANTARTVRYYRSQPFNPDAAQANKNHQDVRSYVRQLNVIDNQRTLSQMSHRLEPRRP

[6] = target: Rap guanine nucleotide exchange factor 4 (Homo sapiens) (UniProt Q8WZA2); assay: Confirmatory qHTS for antagonist of cAMP-regulated guanine nucleotide exchange factor 4 (EPAC2) (AID 1645885); also: % is scaled to controls: 0 for no effect and ±100 for the full control effect; nearly all actives have a fitted effect of over 25% in size
[7] = target: Rap guanine nucleotide exchange factor 3 (Homo sapiens) (UniProt O95398); assay: Counterscreen qHTS for antagonist of cAMP-regulated guanine nucleotide exchange factor 3 (EPAC1) (AID 1645888);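 also: fluorescence loss as bound BODIPY-GDP is released from Rap1B; % of control where 0% means no effect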
How it was run: (§1)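 Rap1B–BODIPY-GDP (250 nM) with 50 uM GDP; compounds pin-transferred to 9.74 nM–152 uM final (activator) or from 7.32 nM upwards (inhibitor). Fluorescence Ex/Em 480/540 nm read at 5 and 30 min, then after adding cAMP or buffer, at room temperature.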

[8] = target: Catechol O-methyltransferase (Homo sapiens) (UniProt P21964); assay: Confirmatory Screen for Target Class Profiling of Small Molecule Inhibitors of Methyltransferases (AID 1745852; calls by dose curve; also: potency is read from the fitted curve at half-maximal effect; as to activity change, negative = inhibition: % is scaled to controls: 0 for no effect and ±100 for the full control effect); conditions: MTase-Glo luminescence, SAH detection, recombinant enzyme; measured here: COMT max response; stronger effect = lower value
Catechol O-methyltransferase (Homo sapiens), sequence (P21964 whole entry, looked up): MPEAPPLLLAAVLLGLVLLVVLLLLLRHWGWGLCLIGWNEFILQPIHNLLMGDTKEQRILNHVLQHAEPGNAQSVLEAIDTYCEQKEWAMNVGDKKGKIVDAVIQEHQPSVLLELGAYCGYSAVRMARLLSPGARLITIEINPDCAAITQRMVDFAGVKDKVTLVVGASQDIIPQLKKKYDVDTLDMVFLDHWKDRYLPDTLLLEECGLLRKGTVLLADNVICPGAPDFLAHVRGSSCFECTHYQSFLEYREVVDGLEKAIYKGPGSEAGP

[9] = target: Guanidinoacetate N-methyltransferase (Homo sapiens) (UniProt Q14353); assay: as above; conditions: MTase-Glo luminescence, SAH detection, recombinant enzyme; activity change, negative = inhibition: at 57.3 µM (top of the series) unless noted
[10] = target: Nicotinamide N-methyltransferase (Homo sapiens) (UniProt P40261); assay: as above; conditions: MTase-Glo luminescence, SAH detection, recombinant enzyme; measured here: NNMT max response; stronger effect = lower value
Nicotinamide N-methyltransferase (Homo sapiens), sequence (P40261 whole entry, looked up): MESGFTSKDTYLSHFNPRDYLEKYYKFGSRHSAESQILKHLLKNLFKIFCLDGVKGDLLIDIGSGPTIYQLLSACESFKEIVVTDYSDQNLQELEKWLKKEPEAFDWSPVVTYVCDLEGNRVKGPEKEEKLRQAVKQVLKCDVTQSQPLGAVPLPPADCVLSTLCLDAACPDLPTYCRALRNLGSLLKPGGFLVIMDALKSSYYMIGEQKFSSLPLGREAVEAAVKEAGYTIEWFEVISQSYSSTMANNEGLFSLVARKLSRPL

[11] = target: Phenylethanolamine N-methyltransferase (Homo sapiens) (UniProt P11086); assay: as above; conditions: MTase-Glo luminescence, SAH detection, recombinant enzyme; measured here: PNMT max response; stronger effect = lower value
Phenylethanolamine N-methyltransferase (Homo sapiens), sequence (P11086 whole entry, looked up): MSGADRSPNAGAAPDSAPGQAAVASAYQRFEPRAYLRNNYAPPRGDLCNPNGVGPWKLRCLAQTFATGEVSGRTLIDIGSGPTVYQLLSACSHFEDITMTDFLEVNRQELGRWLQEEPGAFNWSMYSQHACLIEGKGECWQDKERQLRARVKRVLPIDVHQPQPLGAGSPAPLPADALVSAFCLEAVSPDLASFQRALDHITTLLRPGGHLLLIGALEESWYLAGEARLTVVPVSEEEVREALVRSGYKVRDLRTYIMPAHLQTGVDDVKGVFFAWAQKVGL

[12] = target: Glutathione peroxidase 1 (Homo sapiens) (UniProt P07203); assay: Primary qHTS Assay for Inhibitors of Recombinant Selenoprotein Glutathione Peroxidase 1 (GPX1) (AID 1845191); also: nearly all actives have a fitted effect of over 65% in size; also: potency is read from the fitted curve at half-maximal effect
Glutathione peroxidase 1 (Homo sapiens), sequence (P07203 whole entry, looked up): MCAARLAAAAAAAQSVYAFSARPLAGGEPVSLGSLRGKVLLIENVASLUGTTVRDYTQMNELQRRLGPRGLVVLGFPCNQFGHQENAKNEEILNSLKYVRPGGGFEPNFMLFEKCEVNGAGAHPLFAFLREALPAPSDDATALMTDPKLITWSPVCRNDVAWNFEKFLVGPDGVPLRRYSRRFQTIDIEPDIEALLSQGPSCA
How it was run: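 GR-coupled assay: compounds preincubated 30 min at room temperature with GPX1, then reaction started with CHP; final 10 nM GPX1, 1 mM GSH, 0.5 mM CHP, 0.5 mM NADPH, 100 nM GR, 0.01% BSA, pH 7.5 Tris buffer. NADPH fluorescence (340/450 nm) read at 0 and 15 min.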

[13] = target: Phospholipid hydroperoxide glutathione peroxidase GPX4 (Homo sapiens) (UniProt P36969); assay: Primary qHTS Assay for Inhibitors of Recombinant Selenoprotein Glutathione Peroxidase 4 (GPX4) (AID 1845192); also: nearly all actives have a fitted effect of over 65% in size; also: potency is read from the fitted curve at half-maximal effect; as to activity change, negative = inhibition: % is scaled to controls: 0 for no effect and ±100 for the full control effect
Phospholipid hydroperoxide glutathione peroxidase GPX4 (Homo sapiens), sequence (P36969 whole entry, looked up): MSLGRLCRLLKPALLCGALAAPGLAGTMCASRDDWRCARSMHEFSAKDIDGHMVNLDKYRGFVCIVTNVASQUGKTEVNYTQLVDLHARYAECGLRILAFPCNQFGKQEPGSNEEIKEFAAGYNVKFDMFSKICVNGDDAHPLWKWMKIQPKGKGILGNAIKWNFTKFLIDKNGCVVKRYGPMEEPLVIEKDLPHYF
How it was run: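 GR-coupled assay: recombinant GPX4 preincubated 30 min with compound at room temperature; final 200 nM GPX4, 1 mM GSH, 0.5 mM cumene hydroperoxide, 0.5 mM NADPH, 100 nM GR, 0.01% BSA, pH 7.5 Tris. NADPH fluorescence (340/450 nm) read at 0 and 15 min.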

[14] = qHTS drug screen for cell cycle checkpoint inhibitors in PARPi-resistant BRCA-mutant ovarian cancer cell lines. (AID 1963452; calls by dose curve; also: potency is read from the fitted curve at half-maximal effect); conditions: PEO1/OlaR viability, CellTiter-Glo luminescence, 96 h; for Z-AUC: stronger effect = lower value
How it was run: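 PEO1, PEO4 and PEO1/OlaR ovarian cancer cells, 600 per well, exposed 96 h at 37C to a dilution series. Viability read by CellTiter-Glo luminescence, normalized to DMSO and empty wells; activity summarized as Z-AUC.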

[15] = target: Rap guanine nucleotide exchange factor 3 (Homo sapiens) (UniProt O95398); assay: Confirmatory qHTS for antagonist of cAMP-regulated guanine nucleotide exchange factor 3 (EPAC1) (AID 1645880);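 also: plate controls were DMSO only for no effect and full effect of the ATA control for full effect; nearly all actives have a fitted effect of over 55% in size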
How it was run: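 Nucleotide exchange uses 100 nM EPAC1, 250 nM RAP1B-BODIPY-GDP and 50 uM GDP, with compounds in a concentration-titration series. After 5 min at room temperature, fluorescence (480 nm ex/540 nm em) is read every 5 min for 30 min. Data are normalized to control ATA and DMSO.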

[16] = target: Rap guanine nucleotide exchange factor 3 (Homo sapiens) (UniProt O95398); assay: Counterscreen qHTS for agonist of cAMP-regulated guanine nucleotide exchange factor 3 (EPAC1) (AID 1645889); also: nearly all actives have a fitted effect of over 40% in size; also: potency is read from the fitted curve at half-maximal effect
How it was run: as §1

[17] = qHTS for Inhibitors of Ubiquitin-specific Protease USP2a Using CHOP2 as the Reporter: K633 Counterscreen (AID 652168); also: % of control where 0% means no effect
How it was run: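 Cell-free interference counterscreen without USP2a: compounds pinned into enzyme-free buffer (20 mM Tris pH 8, 2 mM beta-mercaptoethanol, 0.05% Chaps), then DiUb K48-4IQF substrate added (100 nM stock); fluorescence read kinetically, Ex 525/Em 598.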

[18] = target: Ubiquitin carboxyl-terminal hydrolase 2 (Homo sapiens) (UniProt O75604); assay: qHTS for Inhibitors of Ubiquitin-specific Protease USP2a Using CHOP2 as the Reporter: K484 Substrate (AID 652173); conditions: USP2 cleavage of DiUb K48 IQF substrate, fluorescence;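 also: cleavage of internally quenched K48 di-ubiquitin substrate measured as rising fluorescence over time; potency is read from the fitted curve at half-maximal effect; nearly all actives have a fitted effect of over 70% in size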
Ubiquitin carboxyl-terminal hydrolase 2 (Homo sapiens), sequence (O75604 whole entry, looked up): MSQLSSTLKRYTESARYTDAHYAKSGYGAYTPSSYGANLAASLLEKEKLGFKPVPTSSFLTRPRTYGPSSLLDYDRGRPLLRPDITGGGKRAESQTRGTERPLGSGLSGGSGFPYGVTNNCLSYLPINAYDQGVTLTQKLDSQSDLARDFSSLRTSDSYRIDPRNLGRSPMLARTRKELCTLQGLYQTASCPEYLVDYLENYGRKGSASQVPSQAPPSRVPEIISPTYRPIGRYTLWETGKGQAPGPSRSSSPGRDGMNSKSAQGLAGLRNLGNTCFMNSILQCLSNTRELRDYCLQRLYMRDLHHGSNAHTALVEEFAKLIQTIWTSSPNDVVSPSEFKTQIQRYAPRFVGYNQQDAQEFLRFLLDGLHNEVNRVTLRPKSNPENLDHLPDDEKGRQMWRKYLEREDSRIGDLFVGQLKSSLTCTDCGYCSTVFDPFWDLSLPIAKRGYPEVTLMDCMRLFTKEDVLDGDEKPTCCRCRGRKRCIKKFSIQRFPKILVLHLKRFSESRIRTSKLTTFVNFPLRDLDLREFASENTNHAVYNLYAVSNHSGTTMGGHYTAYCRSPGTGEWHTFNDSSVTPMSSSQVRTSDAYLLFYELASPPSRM
How it was run: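 USP2 (dispensed at 5 nM) was pinned with compounds, then DiUb K48 internally quenched fluorescent substrate (dispensed at 100 nM) was added. The buffer was 20 mM Tris pH 8, 2 mM beta-mercaptoethanol and 0.05% CHAPS. Cleavage was read kinetically as rising fluorescence, Ex 525/Em 598.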

[19] = NCATS anti-infectives library activity on the primary C. elegans qHTS viability assay (AID 1745855; calls by dose curve)
How it was run: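 Viability is taken from GFP fluorescence of PE254-GFP-FLuc C. elegans imaged by laser cytometry over 7 days. Ten L1 worms per well grow at 21 °C on TOP10 E. coli capsules with titrated compound; levamisole marks toxicity.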

[20] = measured here: PEO1 parental Z-AUC

## O=C1NC(=O)/C(=C\c2ccc(-c3ccc(F)cc3O)o2)S1
[1]
  Potency: 13 µM (active)
[2]
  Potency: 11.6 µM (active)

## O=Nc1c(-c2c(O)[nH]c3ccc(F)cc23)[nH]c2ccccc12
[1]
  Potency: 1.84 µM (active)
[2]
  Potency: 2.06 µM (active)

## CC(NC(=O)c1sc2ncccc2c1-n1cccc1)c1ccccc1 (stereo unspecified)
[3]
  Potency: 28.2 µM (active)
[4]
  Potency: inactive
[5]
  Potency: inactive
[6]
  Potency: inactive
[7]
  Potency: inactive

## Oc1cccc(Nc2cc(-c3ccccc3)ncn2)c1
[3]
  Potency: 39.8 µM (active)

## Oc1cccc(Nc2ccnc3[nH]c4ccccc4c23)c1
[1]
  Potency: 4.11 µM (active)
[2]
  Potency: 4.11 µM (active)
[8]
  activity: -17.6%
[9]
  Potency: 48.2 µM (active)
[10]
  activity: -74.1%
[11]
  activity: -25.8%
[12]
  Potency: inactive

## C=CC(=O)N1CC[C@@H](Oc2nc(Nc3ccc(N4CCC(N5CCN(C)CC5)CC4)cc3)c(C(N)=O)nc2CC)C1
[3]
  Potency: 4.15 µM (active)
[1]
  Potency: 0.91 µM (active)
[2]
  Potency: 1.62 µM (active)
[12]
  Potency: inactive
[13]
  Potency: inactive
[14]
  Potency: 1.69 µM (active)
[14]; [20]
  Z-AUC: -1.18
[14]; measured here: PEO4 Z-AUC
  Z-AUC: -1.49

## Cc1cn(C2C[C@H](O)[C@@H](CO)O2)c(=O)[nH]c1=O (stereo partly specified)
[1]
  Potency: inactive
[2]
  Potency: inactive

## COc1cc2c(NC3CCN(C)CC3)nc(N3CCCN(C)CC3)nc2cc1OCCCN(C)C
[1]
  Potency: inactive
[2]
  Potency: inactive
[8]
  activity: 3.04%
[9]
  activity change, negative = inhibition: 3.96%
[10]
  activity: -9.37%
[11]
  activity: -4.66%
[12]
  Potency: inactive
[13]
  Potency: 18 µM (active)
[14]
  Z-AUC: -0.893 (inactive)
[14]; [20]
  Z-AUC: -0.915
[14]; measured here: PEO4 Z-AUC
  Z-AUC: -1.6

## O=c1cc(-c2ccccc2)oc2ccc(O)cc12
[3]
  Potency: 20 µM (active)
[1]
  Potency: 18.4 µM (active)
[12]
  Potency: inactive

## Cc1cccc(NC(=O)c2sc3nc(-c4cc5ccc(O)cc5oc4=O)[nH]c(=O)c3c2C)c1
[3]
  Potency: 6.02 µM (active)
[15]
  Potency: inactive
[7]
  Potency: inactive
[16]
  Potency: 50.1 µM (active)

## CCCCOc1ccc(CC/C=C2\SC(=O)N(CCN)C2=O)cc1
[1]
  Potency: 9.2 µM (active)
[2]
  Potency: 8.2 µM (active)

## Cc1cccc(C(=O)Nc2sc3c(c2C(=O)O)CCCC3)c1
[3]
  Potency: 35.5 µM (active)
[4]
  Potency: inactive
[5]
  Potency: inactive
[6]
  Potency: inactive
[7]
  Potency: inactive
[16]
  Potency: inactive

## CCN1CCN(c2ccc(Nc3ccc(-c4ccc(C(N)=O)cc4)n4ncnc34)cc2)CC1
[1]
  Potency: 9.2 µM (active)
[2]
  Potency: 7.31 µM (active)
[8]
  activity: -0.444%
[9]
  activity change, negative = inhibition: 0%
[10]
  activity: -65.3%
[11]
  activity: -8.41%
[12]
  Potency: inactive

## O=S(=O)(c1cccc(Cl)c1)n1c(/C=C/c2ccccc2Cl)nc2ccccc21
[3]
  Potency: 6.76 µM (active)

## CCn1c(-c2nonc2N)nc2cncc(C(=O)N3CC[C@H](N)C3)c21
[1]
  Potency: 10.3 µM (active)

## [N-]=[N+]=N[C@]1(CO)O[C@@H](n2ccc(N)nc2=O)[C@@H](O)[C@@H]1O
[1]
  Potency: 5.17 µM (active)
[2]
  Potency: 3.66 µM (active)

## COc1ccc(C(=O)Nc2noc3ccccc23)cc1
[3]
  Potency: 39.8 µM (active)

## O=C(/C=C/c1ccc2ccccc2n1)c1ccncc1
[1]
  Potency: 3.66 µM (active)
[2]
  Potency: 4.11 µM (active)

## COc1cc2nc(N3CCCC3)nc(NC3CC3)c2cc1OC
[3]
  Potency: 38.8 µM (active)

## Cc1ccc(S(=O)(=O)Nc2cnccc2C(=O)Nc2nc(-c3cccc(C)c3)cs2)cc1
[17]
  outcome: inactive
[18]
  Potency: 1.37 µM (active)
[3]
  Potency: 17.3 µM (active)

## CC(C)CCNc1ncnc2c1cnn2-c1cccc(Cl)c1
[3]
  Potency: 14.1 µM (active)

## C[C@]12CCCN1CC1=NNC(=O)c3cc(F)cc4[nH]c2c1c34
[1]
  Potency: 10.5 µM (active)
[2]
  Potency: 3.72 µM (active)
[19]
  Potency: inactive
[13]
  Potency: inactive
[14]
  Z-AUC: -0.827 (inactive)
[14]; [20]
  Z-AUC: -0.713
[14]; measured here: PEO4 Z-AUC
  Z-AUC: 0.783

## C[C@H](NC(=O)c1c(N)nn2cccnc12)c1cc2cccc(C#Cc3cnn(C)c3)c2c(=O)n1-c1ccccc1
[1]
  Potency: 1.62 µM (active)
[2]
  Potency: 3.62 µM (active)
[12]
  Potency: inactive
[13]
  Potency: inactive
[14]
  Z-AUC: -0.378 (inactive)
[14]; [20]
  Z-AUC: 0.564
[14]; measured here: PEO4 Z-AUC
  Z-AUC: 0.799

## Nc1ncccc1-c1nc2ccc(-c3ccccc3)nc2n1-c1ccc(C2(N)CCC2)cc1
[1]
  Potency: 0.118 µM (active)
[2]
  Potency: 0.186 µM (active)
[12]
  Potency: 23 µM (active)
[13]
  Potency: 22.7 µM (active)
[14]
  Z-AUC: -0.599 (inactive)
[14]; [20]
  Z-AUC: -0.0298
[14]; measured here: PEO4 Z-AUC
  Z-AUC: -0.137

## O=C(NO)c1cnc(NC2(c3ccccc3)CC2)nc1
[1]
  Potency: 7.42 µM (active)
[2]
  Potency: 7.42 µM (active)
[12]
  Potency: inactive
[13]
  Potency: inactive
[14]
  Z-AUC: -0.236 (inactive)
[14]; [20]
  Z-AUC: 0.229
[14]; measured here: PEO4 Z-AUC
  Z-AUC: 0.185

## Nc1n[nH]c(N)c1N=Nc1ccc(O)cc1
[1]
  Potency: 13 µM (active)
[2]
  Potency: 14.6 µM (active)
[12]
  Potency: inactive

## O=C(CCCCCCNC(=O)c1cnc(N(c2ccccc2)c2ccccc2Cl)nc1)NO
[1]
  Potency: 2.63 µM (active)
[2]
  Potency: 2.09 µM (active)
[12]
  Potency: inactive
[13]
  Potency: inactive

## CCc1cc(/C(C)=N/OCc2ccc(C3CCCCC3)c(C(F)(F)F)c2)ccc1CN1CC(C(=O)O)C1
[1]
  Potency: inactive
[2]
  Potency: inactive
[12]
  Potency: inactive
[13]
  Potency: inactive
